Measured values taken from PubChem BioAssay (NCI).
This is part of a sample that, as a whole, favours compounds with a hit. Of some 83,000 tested, about 20% had one in any assay.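 Plates (96-well) were seeded with cells, treated with compound at one concentration, and incubated for 48 hours before percent growth was determined.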 A number with no mark means an inactive call. Active and inactive are the calls of the source. The calls were made as follows: active = growth percent below 10; inactive = the rest.

How the values were obtained:
Test in all cases: NCI-60 one-dose screen, 48 h (100 = growth as untreated, 0 = no growth, -100 = all killed)
DU-145 prostate = settings: 10 µM unless noted
K-562 leukemia = settings: 10 µM unless noted
MALME-3M melanoma = settings: 10 µM unless noted
RXF 393 renal = settings: 10 µM unless noted
UACC-257 melanoma = settings: 10 µM unless noted
HCT-15 colon = settings: 10 µM
HT29 colon = settings: 10 µM unless noted
SNB-75 CNS = settings: 10 µM unless noted
SNB-19 CNS = settings: 10 µM unless noted
PC-3 prostate = settings: 10 µM unless noted
SK-MEL-5 melanoma = settings: 10 µM unless noted
LOX IMVI melanoma = settings: 10 µM unless noted
CAKI-1 renal = settings: 10 µM unless noted
A498 renal = settings: 10 µM unless noted
HL-60(TB) leukemia = settings: 10 µM unless noted
MOLT-4 leukemia = settings: 10 µM
T-47D breast = settings: 10 µM unless noted
BT-549 breast = settings: 10 µM
HCC-2998 colon = settings: 10 µM unless noted
SF-295 CNS = settings: 10 µM unless noted

Structure (SMILES)	growth (DU-145 prostate)	growth (K-562 leukemia)	growth (MALME-3M melanoma)	growth (RXF 393 renal)	growth (UACC-257 melanoma)	growth (HCT-15 colon)	growth (HT29 colon)	growth (SNB-75 CNS)	growth (SNB-19 CNS)	growth (PC-3 prostate)	growth (SK-MEL-5 melanoma)	growth (LOX IMVI melanoma)	growth (CAKI-1 renal)	growth (A498 renal)	growth (HL-60(TB) leukemia)	growth (MOLT-4 leukemia)	growth (T-47D breast)	growth (BT-549 breast)	growth (HCC-2998 colon)	growth (SF-295 CNS)
Cc1cc(NC(=O)NCCOc2ccc(N3C(N)=NC(N)=NC3(C)C)cc2Cl)ccc1S(=O)(=O)F	34.4%	13%	53.3%	53.8%	32.2%	92%	9.65% (active)	71.5%	51.5%	-2.88% (active)	23.1%	12.8%	95.1%	79.1%	18.1%	26.7%	50%	52.1%	47.3%	
CCCCNCCc1ccccn1	113%	90.4%	101%	113%	94.5%	102%	102%	104%	113%	96%	111%	97.1%	97%	95.5%	99.1%	97.5%	97.2%	98.2%	114%	100%
COc1cccc2c1C(=O)c1c(O)c3c(c(O)c1C2=O)CC(O)(/C(C)=N/NC(=O)CCC(=O)N/N=C(\C)C1(O)Cc2c(O)c4c(c(O)c2C(OC2CC(N)C(O)C(C)O2)C1)C(=O)c1c(OC)cccc1C4=O)CC3OC1CC(N)C(O)C(C)O1 (configuration not stated)	-30.5% [5 µM] (active)	-60.2% [5 µM] (active)	-99.1% [5 µM] (active)	-56.7% [5 µM] (active)	-17.8% [5 µM] (active)		-79% [5 µM] (active)	-53.2% [5 µM] (active)	-20.9% [5 µM] (active)	-19.3% [5 µM] (active)	-100% [5 µM] (active)	-35.3% [5 µM] (active)	-44.3% [5 µM] (active)	-69.1% [5 µM] (active)	-41.9% [5 µM] (active)		-24.2% [5 µM] (active)		-94.5% [5 µM] (active)	-32.8% [5 µM] (active)
Cc1cc(NC(=O)/C=C/c2ccc([N+](=O)[O-])cc2)ccc1S(=O)(=O)F	103%	94.7%	103%	119%	97.4%	98.2%	99.7%		109%	98.9%	100%	102%	114%	98.7%	98.5%	89.5%	87.6%	106%	102%	
CC1(C)N=C(N)N=C(N)N1c1ccc(CCCCc2ccc(S(=O)(=O)F)cc2)c(Cl)c1	30.6%	13.1%	44.3%	43.1%	30.9%	29.5%	8.74% (active)		38.7%	7.48% (active)	16.6%	8.78% (active)	17%	37.3%	19.2%	18.2%	-0.711% (active)	46.2%	35.5%	3.69% (active)
C[CH2][Pb]([CH2]C)([CH2]C)[O]C(=O)COc1ccccc1	-6.43% (active)	4.92% (active)	21.8%	7.08% (active)		12.4%	4.3% (active)			20.3%	-21.4% (active)	-35.8% (active)	-5.81% (active)	-2.32% (active)	-48.1% (active)	-27.2% (active)	17.2%	-11.4% (active)	-52% (active)	-62.3% (active)
CC1(C)N=C(N)N=C(N)N1c1ccc(OCCCCNC(=O)Nc2cccc(S(=O)(=O)F)c2)c(Cl)c1	37.1%	17.7%	56.5%	58.2%	45.4%	90.3%	14.4%	74.8%	45.7%	5.73% (active)	25.9%	13.7%	96.6%	90.3%	29.4%	37.6%	115%	66.4%	50.8%	
Nc1nc(N)c(-c2ccc(Cl)c(Cl)c2)c(/C=C/c2ccc(S(=O)(=O)F)cc2)n1	96.7%	53.4%	86.9%	90.6%	76.3%	77.9%	59.4%	78.4%	102%	65%	84.6%	69.1%	84.4%	87.7%	91.9%	76.8%	96.1%	94.6%	111%	
O=[N+]([O-])c1ccc(F)c([N+](=O)[O-])c1F	115%	11.1%	96%	109%	103%	116%	103%	116%	115%	89.3%	103%	102%	103%	93.7%	92.2%	58%	96.6%		105%	104%
